Assay outcomes as filed in PubChem BioAssay.
Most compounds without a hit are left out; they make up all but 2% or so of the library.
TDP-43 yeast inh – rescues yeast growth from TDP-43 toxicity. TDP-43 expressing yeast growth rescue, BacTiter-Glo, 24 h. Potency, µM (top dose mostly 46.1 µM), for the others: at the top dose growth rescue (activation), actives largely listed as activators. 410,000 compounds, 1.8% hits. AID 652104; also: potency is read from the fitted curve at half-maximal effect; % of control where 0% means no effect; nearly all actives have a fitted effect of over 50% in size
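In this qHTS, compounds that restore growth of yeast expressing TDP-43 appear as activators. Cells (OD600=0.02, galactose medium, raffinose-pregrown) are incubated with compound 24 hr at 30 deg C and growth is quantified by BacTiter-Glo.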
aSyn yeast inh – inhibitors of alpha-synuclein toxicity in yeast | Potency, µM (top dose mostly 46.1 µM), inactives show at the highest dose growth rescue (activation), usual class: activators | Yeast expressing alpha-synuclein, growth rescue, BacTiter-Glo, 24 h | AID 652106 | 370,000 compounds, 0.14% hits; also: potency is read from the fitted curve at half-maximal effect; % of control where 0% means no effect; nearly all actives have a fitted effect of over 65% in size
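Readout is rescue of growth in alpha-synuclein-expressing yeast, so inhibitors of toxicity appear as activators. Growth after 24 hr at 30 deg C in galactose medium is quantified by luminescence.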
mIDH1 inhibitor – blocks human mutant IDH1 R132H enzyme. IDH1-R132H enzyme, NADPH consumption, diaphorase/resazurin fluorescence. Potency, µM (top dose mostly 76.6 µM), for inactives: top-dose activity change, negative = inhibition, usual class: inhibitors. 390,000 compounds, 0.093% hits; also: potency is read from the fitted curve at half-maximal effect; % is scaled to controls: 0 for no effect and ±100 for the full control effect; nearly all actives have a fitted effect of over 65% in size
Target sequence (O75874 whole entry R132H, stated change not applied): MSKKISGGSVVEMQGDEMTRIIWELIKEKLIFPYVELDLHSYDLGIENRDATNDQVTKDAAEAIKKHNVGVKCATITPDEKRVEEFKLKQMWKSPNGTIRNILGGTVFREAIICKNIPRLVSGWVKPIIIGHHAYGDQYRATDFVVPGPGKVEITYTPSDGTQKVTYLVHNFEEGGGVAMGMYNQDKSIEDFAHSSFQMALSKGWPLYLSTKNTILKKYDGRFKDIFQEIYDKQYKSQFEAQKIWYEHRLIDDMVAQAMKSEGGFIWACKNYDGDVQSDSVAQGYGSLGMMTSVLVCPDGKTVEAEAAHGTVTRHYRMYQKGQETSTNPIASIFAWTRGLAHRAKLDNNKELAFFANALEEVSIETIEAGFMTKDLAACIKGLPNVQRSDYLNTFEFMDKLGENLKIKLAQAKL
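IDH1-R132H (0.5 ug/mL dispensed) in pH 7.5 Tris buffer was preincubated 30 min with compound, then given a substrate mix of 0.016 mM NADPH and 2 mM alpha-KG for 80 min at room temperature; remaining NADPH was read by diaphorase/resazurin fluorescence.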
Abeta rescue – A-beta toxicity reversal in yeast. Potency, µM (doses to about 46.1 µM), usual class: activators. yeast expressing A-beta42, growth rescue, OD600, 48 h; response scale: 0% DMSO, 100% iron-clioquinol control. 410,000 compounds, 0.063% hits; also: potency is read from the fitted curve at half-maximal effect; nearly all actives have a fitted effect of over 55% in size
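Yeast growth medium received pinned compounds, then yeast cells expressing toxic A-beta were added; plates incubated at 30 C for 48 hr. Growth read as absorbance at 600 nm, normalized to DMSO and equimolar FeCl3 plus clioquinol controls.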
LDHA block – inhibitors of human lactate dehydrogenase A | AID 1347041 | 480,000 compounds, 0.15% hits | purified LDHA, NADH/diaphorase-resazurin fluorescence; active compounds read low | activity change, % (values are at about 110 or 230 µM) | P00338; in the data active = activity change below about -30%; inconclusive = mostly about -25% to -30%;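 also: plate controls were DMSO wells for no effect and wells without enzyme for full effect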
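LDH5 2 nM; NADH 0.06 mM, pyruvate 0.2 mM; 200 mM Tris pH 7.4, EDTA, Tween-20; 5 min RT. Detection: diaphorase 0.133 mg/mL + resazurin 37 µM, fluorescence ex540/em590 at 0 and 20 min; normalized to enzyme-free and DMSO wells.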
FUS yeast rescue – suppressors of FUS proteinopathy in yeast. 390,000 compounds, 0.24% hits. AID 1347120. Potency, µM (highest dose often 76.6 µM), usual class: activators. S. cerevisiae FUS-expressing, growth rescue, OD600, 24 h;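 also: potency is read from the fitted curve at half-maximal effect; plate controls were DMSO vehicle for no effect and reference control for full effect; nearly all actives have a fitted effect of over 55% in size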
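Steps: raffinose overnight preculture; dilution to OD 0.005 in 2% galactose minimal medium; compound addition (concentration series); 24hr at 30C, 99% humidity; absorbance read at 600 nm.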
Numbers without * were called inactive; ! = not confirmed by another sample. Unless noted, calls follow the shape of the dose curve; as a rule, active = well fitted curve in the direction sought with a large enough effect; inconclusive = small, poorly fitted or top-dose-only effect, or another doubt; inactive = no such curve, though single readings can be large; an effect the other way counts as inactive or inconclusive.

What do the screens show for `CS(=O)(=O)NNC(=O)c1cc2cc3ccccc3nc2s1`?
TDP-43 yeast inh: -10%; aSyn yeast inh: -8%; mIDH1 inhibitor: 0%; Abeta rescue: inactive; LDHA block: 10; FUS yeast rescue: inactive

How did COc1ccc(OC)c(-c2cc3ccc(OCC#N)cc3oc2=O)c1 do in these assays?
LDHA block: 8

What do the screens show for `COc1ccc(C(C(=O)NC2CCCCC2)N(C(=O)c2snc(C(N)=O)c2N)c2ccc(OC)cc2OC)cc1` (stereo not given)?
TDP-43 yeast inh: -11%; aSyn yeast inh: 1%; mIDH1 inhibitor: -27%; Abeta rescue: inactive; LDHA block: -4; FUS yeast rescue: inactive

How did O=C1ON=C(c2ccccc2)/C1=C/c1ccc(OS(=O)(=O)c2ccccc2)cc1 do in these assays?
TDP-43 yeast inh: 13µM*; aSyn yeast inh: 6%; mIDH1 inhibitor: -8%; Abeta rescue: inactive; LDHA block: -39*

How did CC(=O)Oc1ccc(Oc2ccc(-c3noc(C)n3)cc2)cc1 do in these assays?
TDP-43 yeast inh: 11µM*; aSyn yeast inh: -13%; mIDH1 inhibitor: -1%; Abeta rescue: inactive; LDHA block: -2; FUS yeast rescue: inactive

What do the screens show for `C=CCn1c(-c2csc3ccccc23)n[nH]c1=S`?
TDP-43 yeast inh: 19%; aSyn yeast inh: 0%; mIDH1 inhibitor: 4%; Abeta rescue: inactive; LDHA block: -10; FUS yeast rescue: inactive

How did CC(C)c1ccc(/C=C(/C#N)C(=O)Nc2cccc3ncccc23)cc1 do in these assays?
LDHA block: -15

How did Fc1ccc(N2CCN(c3ncnc4onc(-c5ccc(Cl)cc5)c34)CC2)cc1 do in these assays?
TDP-43 yeast inh: 18µM*; mIDH1 inhibitor: 2%; Abeta rescue: inactive; LDHA block: 1; FUS yeast rescue: inactive

Results for Fc1ccc(COc2ccc3ccccc3c2CNCc2cccnc2)cc1 ?
LDHA block: 0

How did Cc1ccc(-c2ccc(CCC(=O)O)o2)cc1 do in these assays?
TDP-43 yeast inh: inconclusive; aSyn yeast inh: 23%; mIDH1 inhibitor: 4%; Abeta rescue: inactive; LDHA block: -5; FUS yeast rescue: inactive

What do the screens show for `COc1ccc(-n2c(SCC(=O)N3CCCCC3)nc(O)cc2=O)cc1`?
TDP-43 yeast inh: -3%; aSyn yeast inh: 3%; mIDH1 inhibitor: 4%; Abeta rescue: inactive; LDHA block: -2; FUS yeast rescue: 32µM*

Results for COc1ccc2c(c1)CC/C(=C\c1ccc(C)o1)C2=O ?
TDP-43 yeast inh: 18µM*; aSyn yeast inh: -1%; mIDH1 inhibitor: 12%; Abeta rescue: inactive; LDHA block: 9; FUS yeast rescue: inactive

What do the screens show for `Cc1[nH]c2ccccc2c1N=Nc1cc(C(=O)O)cc(C(=O)O)c1`?
aSyn yeast inh: 0%; mIDH1 inhibitor: 8%; Abeta rescue: inactive; LDHA block: -34*; FUS yeast rescue: inactive

How did S=C(NCc1ccc(Cl)cc1)NC1CCCC1 do in these assays?
LDHA block: -2

How did CCSc1nc2sc3c(c2c(=O)[nH]1)CCCC3 do in these assays?
TDP-43 yeast inh: 7%; aSyn yeast inh: 2%; mIDH1 inhibitor: 18%; Abeta rescue: inactive; LDHA block: -1; FUS yeast rescue: inactive

What do the screens show for `Brc1cccc(-c2nnc(SCc3ccon3)n2-c2ccccc2)c1`?
TDP-43 yeast inh: 18µM*; aSyn yeast inh: 14%; mIDH1 inhibitor: 9%; Abeta rescue: inactive; LDHA block: 0; FUS yeast rescue: inactive

Results for COc1ccc(C(C)(O)c2nc(-c3csc4ccccc34)cs2)cc1 (stereo not given) ?
TDP-43 yeast inh: 22µM*; aSyn yeast inh: 27%; Abeta rescue: inconclusive; LDHA block: -9; FUS yeast rescue: inactive

What do the screens show for `CCCN1C(=O)c2ccccc2NC1c1ccc(OC)c(COc2ccc([N+](=O)[O-])c(C)c2)c1` (stereo not given)?
aSyn yeast inh: 7%; LDHA block: -59*

Results for Cc1ccccc1OCCCCc1c(C)n[nH]c1C ?
TDP-43 yeast inh: 0%; aSyn yeast inh: -2%; mIDH1 inhibitor: 9%; Abeta rescue: inactive; LDHA block: 1; FUS yeast rescue: inactive

How did CCCCNC(=S)N1CCN(c2ccccc2Cl)CC1 do in these assays?
TDP-43 yeast inh: 13µM*; aSyn yeast inh: 2%; mIDH1 inhibitor: -3%; Abeta rescue: inactive; LDHA block: -2; FUS yeast rescue: inactive

How did CCc1c(C)sc(NC(=O)Cc2ccccc2)c1C#N do in these assays?
LDHA block: 17

How did COc1cccc(N2CCN(C(=O)c3cc4cc(Cl)ccc4[nH]3)CC2)c1 do in these assays?
TDP-43 yeast inh: 13µM*; aSyn yeast inh: inconclusive; mIDH1 inhibitor: -1%; Abeta rescue: inactive; LDHA block: 3; FUS yeast rescue: inactive

Results for O=C(CSc1nnc(-c2cccc(Cl)c2)o1)Nc1ccc2c(c1)OC1(CCCCC1)O2 ?
LDHA block: 10

Results for O=C(CSc1ccc(F)cc1)N1CCC(c2nc3ccccc3s2)CC1 ?
TDP-43 yeast inh: 22µM*; aSyn yeast inh: 27%; mIDH1 inhibitor: 2%; Abeta rescue: inactive; LDHA block: -7; FUS yeast rescue: inactive

Results for COc1cc(C(=O)/C=C/c2cccc(OC(C)C(=O)O)c2)ccc1O (stereo not given) ?
LDHA block: 5

Results for Cc1ccccc1-c1cc(C(=O)NCc2ccc(OC(F)(F)F)cc2)n(CC2CC(c3cccnc3)=NO2)n1 (stereo not given) ?
TDP-43 yeast inh: inconclusive; aSyn yeast inh: 16%; mIDH1 inhibitor: 0%; Abeta rescue: inactive; LDHA block: 2; FUS yeast rescue: 22µM*

How did COc1ccc(-c2ccc(NS(=O)(=O)c3cc(C)c(C)cc3C)cc2)nn1 do in these assays?
TDP-43 yeast inh: 18µM*; mIDH1 inhibitor: -14%; Abeta rescue: inactive; LDHA block: 0; FUS yeast rescue: inconclusive

What do the screens show for `Cc1ccc(NC(=O)Cn2ncn3c(cc4ccccc43)c2=O)c(C)c1`?
TDP-43 yeast inh: 12%; aSyn yeast inh: 0%; mIDH1 inhibitor: -23%; Abeta rescue: inactive; LDHA block: -8; FUS yeast rescue: 32µM*!
